Screening results as filed in PubChem BioAssay.
HCMV inh: inhibitors of human cytomegalovirus; HFF cells, HCMV-luciferase reporter, 72 h; active compounds read low; 410,000 tested, 4.5% active; AID 1259415; activity change, negative = inhibition, % at 57.5 µM; in the data active means activity change below about -60%; inconclusive means no clear call, values can overlap the other calls; inactive means above about -39%
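Steps: HFFs plated, 16 h 37C; compounds added; HCMV-luciferase added to MOI 1 PFU/cell; 72 h 37C; OneGlo reagent, 5 min room temperature; luminescence read, normalized to controls.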
FMDV inh: blocks foot and mouth disease virus | FMDV antiviral cell-based qHTS | Potency, µM (doses to about 57.9 µM), most hits filed as inhibitors | 410,000 tested, 1.2% active; calls by dose curve; tested in HEK293T cells; further: read-out not given here; nearly all actives have a fitted effect of over 45% in size
AmpC inh no detg: inhibitors of E. coli AmpC beta-lactamase without detergent; P00811; AmpC nitrocefin hydrolysis, absorbance 480 nm, 0.0001% Triton; Potency, µM (series often up to 57.1 µM), most hits filed as inhibitors; 330,000 tested, 0.52% active; further: nearly all actives have a fitted effect of over 20% in size
Target sequence (P00811 whole entry, looked up): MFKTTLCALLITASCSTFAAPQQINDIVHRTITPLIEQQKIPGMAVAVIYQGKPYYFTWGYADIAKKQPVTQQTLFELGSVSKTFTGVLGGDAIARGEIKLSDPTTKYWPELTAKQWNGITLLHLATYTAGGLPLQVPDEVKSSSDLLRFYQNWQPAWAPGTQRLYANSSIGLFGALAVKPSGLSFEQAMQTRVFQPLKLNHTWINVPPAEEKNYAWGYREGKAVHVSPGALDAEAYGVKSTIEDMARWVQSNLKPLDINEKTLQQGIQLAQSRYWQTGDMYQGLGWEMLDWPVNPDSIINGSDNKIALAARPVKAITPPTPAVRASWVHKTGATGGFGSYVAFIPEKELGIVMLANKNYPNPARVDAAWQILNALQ
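AmpC (5.3 nM in the dispensed reagent) in 20 mM phosphate pH 7.0 with 0.01% (detergent screen) or 0.0001% Triton X-100 was preincubated with compounds for 15 min at room temperature. Nitrocefin was then added from an 800 uM solution, and hydrolysis was followed at 480 nm.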
AmpC detergent: blocks E. coli AmpC beta-lactamase in detergent assay. P00811. AID 485294. 370,000 tested, 0.041% active. AmpC hydrolysis of nitrocefin, absorbance 480 nm, 0.01% Triton. Potency, µM (series often up to 114 µM), actives largely listed as inhibitors; further: nearly all actives have a fitted effect of over 25% in size
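AmpC (5.3 nM in the dispensed reagent) in 20 mM phosphate pH 7.0 with 0.01% (detergent screen) or 0.0001% Triton X-100 was preincubated with compounds for 15 min at room temperature. Nitrocefin was then added from an 800 uM solution, and hydrolysis was followed at 480 nm.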
HCV inhibitor: blocks hepatitis C virus | Huh7.5.1 HCVcc-Cre infection, luciferase reporter, 44 h | Potency, µM (series often up to 41.8 µM), actives largely listed as inhibitors | 340,000 tested, 3.4% active
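Cells seeded at 1,000/well and cultured 4 h, then compounds added followed by HCVcc-Cre virus (~0.5 moi). After 44 h further culture, luciferase substrate was added, plates held 15 min at room temperature, and luminescence read for 15 sec.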
A number is an active result; i = inactive; ? = inconclusive; nt = not tested or not shown; ! = not confirmed by another sample; [ ] = dose if it differs, or a comment. Only some compounds are listed: those with a hit (about 7.3% of all), similar ones and a draw of the others. Unless noted, the call rests on the fitted dose curve; in most records, active means well fitted curve in the direction sought with a large enough effect; inconclusive means small, poorly fitted or top-dose-only effect, or another doubt; inactive means no such curve, though single readings can be large; an effect the other way counts as inactive or inconclusive.

SMILES | HCMV inh | FMDV inh | AmpC inh no detg | AmpC detergent | HCV inhibitor
Cc1cccc(C2CC(c3ccc(F)cc3)Nc3nc(N)nn32)c1 (stereo not given) | i | i | i | i | i
Nc1ccc2c(c1)C(=O)c1ccccc1-2 | i | i | nt | nt | ?
Cc1nn(C)cc1CN(C)C(=O)c1nn2c(c1Br)NC(c1cccs1)CC2C(F)(F)F (stereo not given) | i | i | i[2.29 µM] | i | i
CCc1ccc2nc(Nc3nc(COC)cc(=O)[nH]3)nc(C)c2c1 | i | i | i | i | ?
Cc1c(C(=O)OCc2nc3ccsc3c(=O)[nH]2)oc2ccccc12 | i | i | i | i | i
Cc1ccc(-n2c(C)cc(C(=O)COc3cccnc3[N+](=O)[O-])c2C)cc1 | -99 | ? | i | i | ?
Cc1nn(Cc2ccc(Cl)cc2)c(C)c1NC(=O)C(c1ccccc1)c1ccccc1 | -64.0 | i | i | i | ?
O=C(c1cc(COc2cccc(C(F)(F)F)c2)on1)N1C[C@H]2CC[C@H]1C2 | i | i | i | i | i
O=c1c2c(nc3c(-c4cccc(Br)c4)c[nH]n13)CCCC2 | -102 | i | i | i | 6.3µM
CCN1C(=O)c2ccccc2S(=O)(=O)c2ccc(C(=O)NCc3ccc(F)cc3)cc21 | i | i | nt | ? | nt
COc1ccc(NC(=O)C(NC(=O)c2ccccc2)C(C)C)cc1 (stereo not given) | i | i | i | i | i
CCCCc1c(C)nc2c(OC)cccc2c1SCC(=O)O | i | i | i | i | i
Cc1ccc(SCC(=O)c2ccc(CC(=O)O)s2)cc1 | i | i | 20µM | i | i
Cc1cc(C)cc(NC(=O)CCn2c(=O)c3cccn3c3ccccc32)c1 | i | ? | i | i | 3.2µM
CC(C)[C@H](NC(=O)N1CCn2c1nc1ccccc12)C(=O)N[C@@H](C(=O)O)c1ccccc1 | i | i | i | ? | i
c1ccc2c(c1)CC/C2=N/Nc1nc2ccccc2[nH]1 | -112 | i | i[11.4 µM] | ? | ?
CCCc1nc(SCC(=O)NNC(=O)c2ccc(OC)cc2)c2ccccc2n1 | ? | i | i | i | i
O=[N+]([O-])c1cccc(NC(=S)Nc2nc(-c3ccccc3Cl)cs2)c1 | nt | i | i | i | 8.9µM
Cn1c(-c2ccccc2)nc2cnc(Nc3cccc(OC(F)(F)F)c3)cc21 | -79 | nt | nt | nt | nt
CC1CN(c2ncnc3c2c(-c2ccccc2)cn3-c2ccc(F)cc2)CC(C)O1 (stereo not given) | i | ? | i | i | 10µM
O=C(O)C1CC2CCC1CC2 (stereo not given) | i | i | nt | nt | i
Cc1ccc2cc3cc(C(=O)NCCCN4CCCC4)oc3nc2c1 | ? | i | i | i | 14µM
O=C(C1CCCN(S(=O)(=O)c2cccc3nsnc23)C1)N1CCc2ccccc21 (stereo not given) | i | 25µM | i | i | ?
CCCCNC(=O)C(c1ccc(OCC(=O)OC)c(C(=O)OC)c1)N(CCc1ccccc1)C(=O)CCCCCN1C(=O)NC(c2ccc(-c3ccccc3)cc2)C(C(=O)OCc2ccccc2)=C1C (stereo not given) | nt | nt | i | i | nt
COc1ccc(NC(=O)C(C)N2c3cccc4cccc(c34)S2(=O)=O)cc1 (stereo not given) | i | i | i | i | i
SMILES | HCMV inh | FMDV inh | AmpC inh no detg | AmpC detergent | HCV inhibitor
c1ccc2c(c1)[IH]c1ccccc1-2 | -100 | ? | nt | nt | 0.028µM
CCc1ccc2oc(C(=O)N3CCN(c4ccccc4OC)CC3)cc(=O)c2c1 | i | i | i | i | i
Cc1ccc(C(=O)OCC(=O)c2c[nH]c3ccccc23)cc1S(=O)(=O)N1CCCCC1 | i | i | 15.8µM | i | 31.6µM
COCCNC(=O)c1ccc(-n2c(-c3ccccc3)cc3c2CCCCC3)cc1 | -99.5 | i | nt | i | nt
Cc1ccc(C2C(=O)N(C3CCCCCC3)CC(=O)N2CCC2=CCCCC2)cc1 (stereo not given) | -63.5 | i | nt | i | nt
CCCCNC(=O)C(NC(=O)c1ccc2ccccc2c1)C(=O)c1ccccc1 (stereo not given) | -64 | i | nt | nt | nt
O=C(/C=C\c1cn(-c2ccccc2)nc1-c1ccccc1)Nc1nccs1 | ? | i | 11µM | i | ?
COc1ccc(-c2csc(NC(=O)CSCc3c(C)noc3C)n2)cc1OC | i | 40µM | i | i | ?
C=CCNC(=O)c1onc(CSc2ccc(F)c(F)c2)c1C(=O)NCC=C | -66 | i | nt | nt | i
O=C(NCCc1ccccc1)C(=O)NCC(c1cccnc1)N1CCN(c2ccc(F)cc2)CC1 (stereo not given) | i | ? | nt | i | nt
COC(=O)[C@]12CCCCC=C1N(CCC1=CCCCC1)C(=O)[C@H](CC(=O)N1CCN(C(=O)c3ccco3)CC1)C2 | i | i | nt | nt | nt
O=C(Cc1ccccc1)NCC1COc2ccccc2O1 (stereo not given) | i | nt | nt | nt | i
CCCCC[C@H](C)N1C[C@@H](COCc2ccccc2)Oc2cc(N3CC[C@H](N(C)C)C3)ccc2S1(=O)=O | ? | i | nt | nt | nt
O=C(c1ccccc1NS(=O)(=O)c1ccccc1[N+](=O)[O-])N1CCCC1 | i | i | i | i | i
Cc1cccc(NC(=O)CNC(=O)[C@@H](Cc2ccccc2)NC(=O)[C@H]2O[C@@H](n3ccc(N)nc3=O)[C@H](O)[C@@H]2O)c1C | i | nt | nt | nt | nt
COc1ccc(-c2ccc(C(=O)NCc3ccncc3)c3occc23)c(C)c1 | -91 | i | nt | nt | nt
CCOc1cc(NS(=O)(=O)c2ccccc2)c(OCC)cc1NC(=O)c1ccco1 | -100.6 | i | i | i | i
O=C(CCN1C(=O)/C(=C/c2cccs2)SC1=S)Nc1ccccn1 | i | i | i | i | i
Cc1cccn2c(=O)c3cc(C(=O)NC(C)c4ccccc4)c(=N)n(CCCn4ccnc4)c3nc12 (stereo not given) | -68 | i | i | i | i
CC1(C(=O)Nc2nccs2)CCN1C(=O)C1(c2ccccc2)CC1 (stereo not given) | i | i | nt | nt | nt
c1ccc(-c2cnnc3ccccc23)cc1 | i | i | i | i | 11.2µM
COc1cc(NS(=O)(=O)c2ccc(-c3cc(C)no3)cc2)cc(OC)c1 | -84.7 | i | nt | i | nt
C=CCSC(=S)NC1CCS(=O)(=O)C1 (stereo not given) | ? | 13µM | i | i | i
CCOC(=O)C1(C)CCN1C(=O)c1ccc(OC)c(C(F)(F)F)c1 (stereo not given) | i | i | nt | nt | nt
Cc1c(C(=O)N2CC[C@@H]3CCCC[C@H]3C2)sc2ncnc(NCCc3ccccn3)c12 | nt | i | nt | nt | nt
SMILES | HCMV inh | FMDV inh | AmpC inh no detg | AmpC detergent | HCV inhibitor
COc1ccc(N2CCN(Cc3nnnn3C3CCCCC3)CC2)cc1 | ? | i | i | i | i
c1ccc2c(c1)nnn1c3ccccc3nc21 | nt | nt | i | ? | nt
Cc1ccc(NC(=O)NCC2CCN(Cc3cccc(Cl)c3)CC2)c(Cl)c1 | -66 | i | i | i | 13µM
Cc1nn(Cc2ccc(Cl)cc2Cl)c(C)c1NC(=O)Cn1nc([N+](=O)[O-])c(Cl)c1C | i | ? | nt | i | ?
O=C(CSc1nnc(Nc2ccccc2F)s1)Nc1cccc(S(=O)(=O)N2CCCCC2)c1 | i | ? | i | ? | 13µM
CCc1ccc(NC(=O)Cc2cn(C)c3ccccc23)cc1 | i | i | i | i | i
CN1CCN(S(=O)(=O)c2ccc(C(=O)Nc3ccccc3)cc2)CC1 | i | i | i | i | i
NC(=O)CC(NC(=O)c1ccccc1)c1ccc(N2CCC(Cc3ccccc3)CC2)c([N+](=O)[O-])c1 (stereo not given) | -67 | ? | i | i | ?
CC(=O)Nc1cccc(Nc2nc(-c3ccccc3)nc3ccccc23)c1 | i | ? | i | i | 6.3µM
COc1cc(C(C[N+](=O)[O-])c2c(N)n(C)c(=O)n(C)c2=O)ccc1O (stereo not given) | -71 | 18µM | i | i | ?
